In assay [1] the target is Lysosomal acid glucosylceramidase (Homo sapiens) (UniProt P04062). In words: Glucocerebrosidase-p2 (AID 348; in the data active means potency below about 10 µM; further: potency means the concentration at half of the fitted maximal effect). The settings on record: purified GBA, blue fluorogenic substrate, 40 min. The procedure, abridged:
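Compounds titrated from 0.6 nM upwards against 0.2 nM enzyme in pH 5.9 citric acid/KH2PO4, taurocholate, tween-20; blue fluorogenic substrate 80 uM, 40 min room temperature, stopped and read Ex 365/Em 440 for AC50.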

A short description of assay [2]: AP1 Signaling Pathway (AID 357). Further: on the % scale 0 is the no-effect control and ±100 the full control effect. The settings on record: ME-180 AP-1-bla reporter, EGF-induced, beta-lactamase ratio, 5 h; at 7.69 µM (top of the series) unless noted. In short, it runs like this: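 A ratiometric CCF4 readout (405 nm excitation; 460 and 530 nm emission) quantified AP-1-driven beta-lactamase in ME-180 cells after 5 h with compound and EC50 EGF; AC50 values were derived for activators and inhibitors.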

In assay [3] the target is Cytochrome P450 1A2 (Homo sapiens) (UniProt P05177). Briefly: p450-cyp1a2 (AID 410; calls by dose curve; further: potency means the concentration at half of the fitted maximal effect). The settings on record: recombinant CYP1A2, luciferin-ME demethylation, luminescence; series mostly up to 11.4 µM. The procedure, abridged:
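20nM CYP1A2 with 100uM Luciferin-ME (at Km) in 100mM KPO4; compound preincubated 10 min, NADPH regeneration added, 60 min at room temperature. Luciferin quantified by luminescence after detection reagent; normalized to 57 uM furafylline.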

Assay [4] is described as follows: NFAT Signaling Pathway (AID 444).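 Further: carbachol stimulus at about its EC50 of 1 µM final; on the % scale 0 is the no-effect control and ±100 the full control effect.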 The settings on record: Jurkat NFAT-bla M1, carbachol, beta-lactamase ratio, 5 h; at 7.69 µM (top of the series) unless noted. The procedure, abridged:
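Jurkat cells with NFAT-driven β-lactamase reporter and co-expressed M1 receptor, stimulated with carbachol (final 1 uM, ~EC50), compound titration, 5 h at 37 °C. CCF4 loaded 1 h at RT; 460/530 nm ratio gave %activity and AC50.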

The nature of assay [5]: Stat Signaling Pathway (AID 446).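 Further: ME-180 cervical cancer cells given 40 pM IL-6 alongside compound; SIE-controlled beta-lactamase reporter measured as 460/530 nm FRET emission ratio; on the % scale 0 is the no-effect control and ±100 the full control effect.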 Conditions: ME-180 SIE beta-lactamase reporter, IL-6 stimulated, 5 h; at 7.69 µM (top of the series) unless noted. In short, it runs like this:
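ME-180 cells carrying a SIE-driven beta-lactamase reporter are stimulated with 40 pM IL-6 for 5 h at 37C in the presence of compound. The 460/530 nm FRET substrate ratio is read after 2.5 h at RT. Data are normalised to 300 pM IL-6 and to 125 nM JAK inhibitor controls.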

The target of assay [6] is Glucocorticoid receptor (Homo sapiens) (UniProt P04150). Briefly: GR-GFP Redistribution (AID 450;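 active means compounds whose dose series gives a full or clear partial fitted curve of increased nuclear translocation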; further: potency means the concentration at half of the fitted maximal effect). The settings on record: U2OS GR-GFP nuclear translocation, laser cytometry, 2 h.
Glucocorticoid receptor (Homo sapiens), sequence (P04150 whole entry, looked up, the tested form may be a part): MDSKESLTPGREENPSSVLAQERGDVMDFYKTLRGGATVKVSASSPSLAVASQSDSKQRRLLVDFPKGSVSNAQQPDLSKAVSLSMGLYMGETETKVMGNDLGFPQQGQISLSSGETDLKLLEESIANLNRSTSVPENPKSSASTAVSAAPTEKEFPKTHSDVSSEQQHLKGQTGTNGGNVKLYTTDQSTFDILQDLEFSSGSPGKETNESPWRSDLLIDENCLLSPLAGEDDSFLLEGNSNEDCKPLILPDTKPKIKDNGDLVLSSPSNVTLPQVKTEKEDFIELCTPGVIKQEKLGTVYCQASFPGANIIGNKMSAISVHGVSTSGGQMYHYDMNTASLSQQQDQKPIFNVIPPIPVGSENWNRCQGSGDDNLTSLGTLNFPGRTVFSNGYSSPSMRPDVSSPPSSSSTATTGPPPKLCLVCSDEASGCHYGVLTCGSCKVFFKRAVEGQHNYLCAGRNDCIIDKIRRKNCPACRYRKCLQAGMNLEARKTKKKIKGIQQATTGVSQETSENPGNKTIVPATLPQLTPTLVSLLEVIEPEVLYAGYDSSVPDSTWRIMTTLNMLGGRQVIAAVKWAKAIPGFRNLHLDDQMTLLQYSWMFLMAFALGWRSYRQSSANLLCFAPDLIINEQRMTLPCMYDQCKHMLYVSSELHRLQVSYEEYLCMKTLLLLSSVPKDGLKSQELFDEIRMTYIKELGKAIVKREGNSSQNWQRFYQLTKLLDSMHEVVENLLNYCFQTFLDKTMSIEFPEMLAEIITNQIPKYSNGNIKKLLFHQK
Assay [7] shares this target. Briefly: GR-EFC Redistribution (AID 451; calls by dose curve; further: potency means the concentration at half of the fitted maximal effect). Conditions: CHO-K1 GR-EFC translocation, beta-gal luminescence, 2 h. The procedure, abridged: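 CHO-K1 cells expressing nuclear EA and GR-ED fragments of b-gal; compounds titrated up to 46 uM final, 2 h at 37 C. GR nuclear translocation read as complemented b-gal luminescence after 1 h RT detection.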
Assay [8] has as its target Mitogen-activated protein kinase 10 (Mus musculus) (UniProt Q61831). Briefly: JNK3 AlphaScreen Assay (AID 530).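 Further: kinase came from lysate of stimulated human HepG2 cells; signal reports phosphorylation of biotinylated GST-cJun 1-79 at Ser73 with 10 µM ATP; on the % scale 0 is the no-effect control and ±100 the full control effect.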 Conditions: JNK3 lysate, c-Jun phosphorylation; series mostly up to 11.4 µM. The procedure, abridged:
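Pre-activated (IL-1β/TNFα) JNK3 in HepG2 lysates phosphorylates biotin-GST-cJun(1-79), 10 uM ATP; anti-phospho-cJun(Ser73) AlphaScreen read at room temperature, pH 7.6 Tris buffer. Compounds pre-incubated 15 min as titrations.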
(In Alpha technology, singlet oxygen from a donor bead excites a nearby acceptor bead.)

The target of assay [9] is Cytochrome P450 3A4 (Homo sapiens) (UniProt P08684). In words: qHTS Assay for Inhibitors and Substrates of Cytochrome P450 3A4 (AID 884; active means well fitted curve in the direction sought with a large enough effect; an effect the other way counts as inactive or inconclusive; further: nearly all actives have a fitted effect of over 50% in size; further: potency means the concentration at half of the fitted maximal effect). Conditions: recombinant CYP3A4, Luciferin-PPXE luminescence; series mostly up to 57.1 µM. The procedure, abridged:
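20 nM human CYP3A4 with 25 uM Luciferin-PPXE (at KM) in 200 mM KPO4, preincubated 10 min with compound; NADPH regeneration started a 60 min RT reaction. Luciferin detected by luminescence, normalized to 57 uM ketoconazole as full inhibition.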
For orientation: In qHTS, concentration-response curves come from the screen itself.

Assay [10] has the same target. In words: qHTS Assay for Activators of Cytochrome P450 3A4 (AID 885; active means well fitted curve in the direction sought with a large enough effect; an effect the other way counts as inactive or inconclusive; further: nearly all actives have a fitted effect of over 65% in size; further: potency means the concentration at half of the fitted maximal effect). The settings on record: recombinant CYP3A4, Luciferin-PPXE luminescence, 60 min; series mostly up to 11.4 µM. In short, it runs like this:
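Human CYP3A4 (20 nM) with Luciferin-PPXE at 25 uM (its KM) in 200 mM KPO4; 10 min compound preincubation, then NADPH regeneration and 60 min reaction at RT. Luciferin read by luminescence; normalized to 57 uM ketoconazole full inhibition.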

Assay [11] addresses Cytochrome P450 2D6 (Homo sapiens) (UniProt P10635). Briefly: qHTS Assay for Inhibitors and Substrates of Cytochrome P450 2D6 (AID 891; active means well fitted curve in the direction sought with a large enough effect; an effect the other way counts as inactive or inconclusive;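 further: luciferin methyl ether substrate demethylated by CYP2D6 with NADPH regeneration; on the % scale 0 is the no-effect control and ±100 the full control effect; nearly all actives have a fitted effect of over 60% in size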). The settings on record: recombinant CYP2D6, luciferin-ME EGE luminescence; series mostly up to 11.4 µM. In short, it runs like this:
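Human CYP2D6 (5 nM) with 30 uM Luciferin-ME EGE (at Km) in 100 mM KPO4, compound preincubated 10 min, then NADPH regeneration system for 60 min at room temperature. Luciferin read by luminescence; normalized to 1.43 uM quinidine.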

Assay [12] is described as follows: qHTS Assay for Identification of Small Molecule Agonists for Hypoxia Response Element Signaling Pathway (AID 914; active means well fitted activation curve with a large enough effect in the signal ratio, with a control signal flat, not every such curve was filed as active; the % refers to the signal ratio; further: % of control where 0% means no effect). The settings on record: ME-180 (cervical carcinoma) HRE-bla reporter, beta-lactamase ratio, CoCl2, 17 h; activation: stronger effect = higher value. The procedure, abridged: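 qHTS titration; ME-180 HRE-bla cells; EC50 CoCl2 co-treatment, 17 h at 37 degrees Celsius; CCF4 dye, ex 405nm, em 460nm and 530nm; %Activity from ratio; AC50.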

Assay [13] addresses 3',5'-cyclic-AMP phosphodiesterase 4B (Homo sapiens) (UniProt Q07343). In words: qHTS Assay for Inhibitors of PDE-IV (AID 607; active means well fitted activation curve with a large enough effect in the main read-out, with a control signal flat, not every such curve was filed as active; further: % of control where 0% means no effect). The settings on record: HEK293 ACTOne CNG channel cells, membrane potential fluorescence; series mostly up to 22.9 µM. In short, it runs like this: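 HEK293 ACTOne cells with CNG channel (1000/well), endogenous PDE4; membrane potential dye, compounds up to 22.9 uM final. Fluorescence Ex 535/Em 590; RO 20-1724 (100 uM final) as reference.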

Assay [14] addresses Cytochrome P450 2C9 (Homo sapiens) (UniProt P11712). In words: qHTS Assay for Inhibitors and Substrates of Cytochrome P450 2C9 (AID 883; active means well fitted curve in the direction sought with a large enough effect; an effect the other way counts as inactive or inconclusive; further: potency means the concentration at half of the fitted maximal effect; nearly all actives have a fitted effect of over 60% in size). The settings on record: recombinant CYP2C9, luciferin-H luminescence, 60 min; series mostly up to 11.4 µM. In short, it runs like this:
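Human CYP2C9 (10nM) with Luciferin-H at 100uM (its KM) in 25mM KPO4; compound preincubated 10 min at 37C, then NADPH regeneration for 60 min at 37C. Luciferin read by luminescence after detection reagent; normalized to 57uM sulphaphenazole as full inhibition.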

For assay [15], the target named is Cytochrome P450 2C19 (Homo sapiens) (UniProt P33261). Briefly: qHTS Assay for Inhibitors and Substrates of Cytochrome P450 2C19 (AID 899; active means well fitted curve in the direction sought with a large enough effect; an effect the other way counts as inactive or inconclusive; further: nearly all actives have a fitted effect of over 60% in size; further: potency means the concentration at half of the fitted maximal effect). The settings on record: recombinant CYP2C19, luciferin-H EGE luminescence; series mostly up to 11.4 µM. In short, it runs like this: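 5 nM human CYP2C19 with 10uM Luciferin-H EGE (at KM) in 50mM KPO4, compound preincubated 10 min at 37C, then NADPH regeneration for 60 min at 37C. Luciferin read by luminescence after detection reagent; normalized to 57uM ketoconazole as full inhibition.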
Cytochrome P450 2C19 (Homo sapiens), sequence (P33261 whole entry, looked up): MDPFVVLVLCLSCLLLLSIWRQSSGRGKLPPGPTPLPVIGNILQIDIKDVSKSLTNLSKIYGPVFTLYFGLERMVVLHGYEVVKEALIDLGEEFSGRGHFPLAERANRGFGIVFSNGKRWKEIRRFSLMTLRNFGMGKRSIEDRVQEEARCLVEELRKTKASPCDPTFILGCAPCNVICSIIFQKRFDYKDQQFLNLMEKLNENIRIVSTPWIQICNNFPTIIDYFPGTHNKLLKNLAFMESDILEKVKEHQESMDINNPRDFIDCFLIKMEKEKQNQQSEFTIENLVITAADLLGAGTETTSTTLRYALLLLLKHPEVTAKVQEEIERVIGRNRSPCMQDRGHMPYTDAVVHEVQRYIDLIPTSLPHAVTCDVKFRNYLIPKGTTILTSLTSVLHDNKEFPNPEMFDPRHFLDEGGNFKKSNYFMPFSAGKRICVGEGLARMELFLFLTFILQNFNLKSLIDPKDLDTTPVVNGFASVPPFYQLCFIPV

Unmarked numbers belong to inactive results. Records with an inconclusive call do not appear. Activity calls are given as the source filed them. Unless noted, the call rests on the fitted dose curve; in most records, active means well fitted curve in either direction with a large enough effect (not every such curve was filed as active); inconclusive means small, poorly fitted or top-dose-only effect, or another doubt; inactive means flat fitted curve, though single readings scatter.

Cytochrome P450 3A4 (Homo sapiens), sequence (P08684 whole entry, looked up): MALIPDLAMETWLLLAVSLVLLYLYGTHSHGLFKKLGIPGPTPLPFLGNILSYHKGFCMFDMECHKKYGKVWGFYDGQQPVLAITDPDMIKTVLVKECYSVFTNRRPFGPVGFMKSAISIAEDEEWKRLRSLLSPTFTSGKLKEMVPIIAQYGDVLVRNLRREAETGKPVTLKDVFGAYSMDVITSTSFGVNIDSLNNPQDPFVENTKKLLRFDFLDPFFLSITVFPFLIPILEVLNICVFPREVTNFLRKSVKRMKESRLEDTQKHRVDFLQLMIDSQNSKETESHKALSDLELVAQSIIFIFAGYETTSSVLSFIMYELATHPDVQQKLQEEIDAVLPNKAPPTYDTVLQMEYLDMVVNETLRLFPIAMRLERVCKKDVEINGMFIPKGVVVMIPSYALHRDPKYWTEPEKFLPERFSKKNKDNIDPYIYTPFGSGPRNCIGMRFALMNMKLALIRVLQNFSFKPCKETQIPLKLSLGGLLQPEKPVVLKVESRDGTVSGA
Lysosomal acid glucosylceramidase (Homo sapiens), sequence (P04062 whole entry, looked up): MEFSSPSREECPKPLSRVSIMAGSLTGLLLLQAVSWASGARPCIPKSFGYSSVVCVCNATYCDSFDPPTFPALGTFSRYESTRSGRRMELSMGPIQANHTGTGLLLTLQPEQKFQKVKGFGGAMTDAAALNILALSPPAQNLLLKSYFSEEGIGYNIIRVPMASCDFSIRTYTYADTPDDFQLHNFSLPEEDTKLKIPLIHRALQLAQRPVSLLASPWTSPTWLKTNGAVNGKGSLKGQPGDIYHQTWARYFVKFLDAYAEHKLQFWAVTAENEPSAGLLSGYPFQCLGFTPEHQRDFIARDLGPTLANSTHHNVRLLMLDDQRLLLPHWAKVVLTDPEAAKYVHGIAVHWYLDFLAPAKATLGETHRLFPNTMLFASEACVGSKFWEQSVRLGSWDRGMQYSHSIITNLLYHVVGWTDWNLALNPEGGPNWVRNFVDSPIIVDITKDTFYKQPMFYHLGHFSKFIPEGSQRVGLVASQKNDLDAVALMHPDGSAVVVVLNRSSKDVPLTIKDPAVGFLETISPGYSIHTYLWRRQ
Cytochrome P450 1A2 (Homo sapiens), sequence (P05177 whole entry, looked up): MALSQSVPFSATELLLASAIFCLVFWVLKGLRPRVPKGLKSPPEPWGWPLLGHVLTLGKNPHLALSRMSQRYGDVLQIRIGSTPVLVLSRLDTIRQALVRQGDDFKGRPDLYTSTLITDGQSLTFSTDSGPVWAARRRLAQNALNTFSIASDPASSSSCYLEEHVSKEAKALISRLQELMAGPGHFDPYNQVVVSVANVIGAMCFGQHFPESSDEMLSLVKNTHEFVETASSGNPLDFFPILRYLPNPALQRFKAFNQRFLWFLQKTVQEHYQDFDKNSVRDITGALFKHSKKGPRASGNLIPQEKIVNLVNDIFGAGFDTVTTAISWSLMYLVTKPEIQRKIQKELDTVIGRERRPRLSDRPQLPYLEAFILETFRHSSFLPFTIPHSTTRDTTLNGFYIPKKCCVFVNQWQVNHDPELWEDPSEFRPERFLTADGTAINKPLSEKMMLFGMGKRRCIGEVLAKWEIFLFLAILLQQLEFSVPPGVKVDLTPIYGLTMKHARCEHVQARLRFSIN
3',5'-cyclic-AMP phosphodiesterase 4B (Homo sapiens), sequence (Q07343 whole entry, looked up): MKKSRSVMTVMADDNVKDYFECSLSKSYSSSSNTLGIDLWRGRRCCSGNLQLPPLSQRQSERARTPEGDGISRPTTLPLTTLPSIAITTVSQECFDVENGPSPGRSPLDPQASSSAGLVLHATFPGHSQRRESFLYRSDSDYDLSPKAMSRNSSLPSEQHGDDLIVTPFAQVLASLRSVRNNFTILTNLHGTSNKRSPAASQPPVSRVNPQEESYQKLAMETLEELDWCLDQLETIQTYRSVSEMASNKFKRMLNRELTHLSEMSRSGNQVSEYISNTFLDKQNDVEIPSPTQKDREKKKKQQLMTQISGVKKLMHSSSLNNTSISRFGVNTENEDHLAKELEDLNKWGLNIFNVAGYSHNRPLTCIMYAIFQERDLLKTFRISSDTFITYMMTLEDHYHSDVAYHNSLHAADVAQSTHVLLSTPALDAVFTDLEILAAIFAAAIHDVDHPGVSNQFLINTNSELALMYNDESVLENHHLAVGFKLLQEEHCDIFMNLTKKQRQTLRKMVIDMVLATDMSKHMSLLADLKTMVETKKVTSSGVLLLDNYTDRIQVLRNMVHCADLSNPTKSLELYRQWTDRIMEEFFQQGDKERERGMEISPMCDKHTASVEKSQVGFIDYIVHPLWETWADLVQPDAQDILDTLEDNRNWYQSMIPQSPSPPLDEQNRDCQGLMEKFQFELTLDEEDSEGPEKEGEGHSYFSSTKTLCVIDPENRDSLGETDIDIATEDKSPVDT
Cytochrome P450 2D6 (Homo sapiens), sequence (P10635 whole entry, looked up): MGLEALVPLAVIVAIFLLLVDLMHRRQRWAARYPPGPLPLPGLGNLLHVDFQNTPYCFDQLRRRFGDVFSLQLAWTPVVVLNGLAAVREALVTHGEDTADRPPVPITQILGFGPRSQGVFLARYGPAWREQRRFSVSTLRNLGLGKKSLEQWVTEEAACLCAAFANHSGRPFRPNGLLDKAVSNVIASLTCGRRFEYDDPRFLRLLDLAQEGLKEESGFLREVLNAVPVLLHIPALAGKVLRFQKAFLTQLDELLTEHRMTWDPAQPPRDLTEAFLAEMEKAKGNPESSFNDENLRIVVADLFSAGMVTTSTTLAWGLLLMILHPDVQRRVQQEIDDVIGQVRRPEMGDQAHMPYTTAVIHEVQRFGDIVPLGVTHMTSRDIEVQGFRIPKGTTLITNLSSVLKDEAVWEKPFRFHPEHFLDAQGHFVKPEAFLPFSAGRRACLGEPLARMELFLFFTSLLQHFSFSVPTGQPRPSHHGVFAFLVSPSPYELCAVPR
Cytochrome P450 2C9 (Homo sapiens), sequence (P11712 whole entry, looked up): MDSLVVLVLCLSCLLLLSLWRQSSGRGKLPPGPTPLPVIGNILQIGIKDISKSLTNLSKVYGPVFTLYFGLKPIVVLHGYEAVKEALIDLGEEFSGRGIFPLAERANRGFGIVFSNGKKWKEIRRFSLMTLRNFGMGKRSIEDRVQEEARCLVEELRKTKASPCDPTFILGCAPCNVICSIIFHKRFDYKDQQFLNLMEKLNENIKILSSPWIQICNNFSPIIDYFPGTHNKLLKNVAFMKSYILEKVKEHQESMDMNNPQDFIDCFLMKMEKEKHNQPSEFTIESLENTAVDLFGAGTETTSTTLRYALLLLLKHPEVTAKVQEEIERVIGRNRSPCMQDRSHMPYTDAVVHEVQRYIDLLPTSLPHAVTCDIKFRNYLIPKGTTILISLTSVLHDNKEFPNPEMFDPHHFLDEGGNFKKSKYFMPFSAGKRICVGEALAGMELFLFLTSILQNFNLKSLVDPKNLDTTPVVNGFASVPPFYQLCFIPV

With `CC(=O)OCC(=O)[C@]12OC(C)(C)O[C@@H]1C[C@H]1[C@H]3CC=C4C[C@@H](O)CC[C@]4(C)[C@H]3CC[C@]12C`, the Potency is above 11.4 µM in [1], above 46 µM in [6], above 9.22 µM in assay [7] and 3.16 µM (active) in [10]. For the same compound, the activity change, negative = inhibition in [2] is 8.77%; in [4] it was -9.45%; in assay [9], 69.9% [at 11.4 µM]. Moreover, the Potency entry in assay [3] and in assay [8] was “inactive” each time. Further, in [5], the activity, negative = inhibition is 5.43%.
As to `NS(=O)(=O)c1cc2c(cc1Cl)=NC(CCC(=O)O)=NS=2(=O)O`, the Potency in assay [1] was above 11.4 µM; in assay [6], above 46 µM; in assay [7], above 9.22 µM. Moreover, the activity change, negative = inhibition in [2] is -7.99%; in assay [4], 7.52%. For the same compound, the Potency result in [3], in assay [8] and in assay [11] was “inactive” throughout. Further, the activity, negative = inhibition in [5] was 10.8%.
In the case of `NS(=O)(=O)c1ccc(N=C2C(=O)Nc3ccccc32)cc1`, the Potency is above 11.4 µM in assay [1], above 46 µM in assay [6] and above 9.22 µM in [7]. The activity change, negative = inhibition was -4.71% in assay [2], -12.7% [at 2.29 µM] in assay [3] and 4.31% in assay [4]. In [5], the activity, negative = inhibition is 4.23%. Further, the Potency entry in assay [8] was “inactive”. The activation in [12] was -6.17%.
For the compound `Cc1cc(CN2CCCCC2)c(O)c(CN2CCCCC2)c1`, the Potency in [1] is above 11.4 µM; in assay [6], above 46 µM; in [7], above 9.22 µM. For the same compound, the activity change, negative = inhibition is 25.8% in assay [2], -18.8% [at 2.29 µM] in [3] and -21.4% in assay [4]. For the same compound, the activity, negative = inhibition in assay [5] was -1.32%. Also, the Potency result in assay [8] and in assay [13] was “inactive” each time. Besides, the activation in [12] is 2.92%.
Consider `O=C(O)CC12C[C@H]3C[C@@H](CC(O)(C3)C1)C2`, for which the Potency in [1] was above 11.4 µM; in [6], above 46 µM; in assay [7], above 9.22 µM. Moreover, the activity change, negative = inhibition in assay [2] was 9.34%; in assay [4], -2.52%. Further, the Potency entry in assay [3] and in assay [13] was “inactive” throughout. In addition, the activity, negative = inhibition in assay [5] is -1.43%.
On to `COc1ccc(/C=C(\C#N)C(N)=O)cc1OC`, for which the Potency is above 11.4 µM in [1], 3.16 µM (active) in assay [3], above 46 µM in [6] and above 9.22 µM in [7]. Moreover, the activity change, negative = inhibition in assay [2] is -5.77%; in assay [4], 11.6%. In addition, in assay [5], the activity, negative = inhibition was -2.19%. The Potency result in assay [13] was “inactive”.
Take `COc1ccccc1CCn1c(=O)c(-c2ccccc2)nc2cncnc21`: the Potency in [1] was above 11.4 µM; in [3], 1 µM (active); in assay [6], above 9.22 µM; in assay [7], above 46 µM; in assay [14], 5.01 µM (active); in [9], 3.98 µM (active). In addition, in [15], the Potency is 0.631 µM (active). Moreover, the activity change, negative = inhibition is -5.11% in assay [2] and -9.96% in assay [4]. For the same compound, the activity, negative = inhibition in assay [5] was -0.776%. The Potency result in assay [8] and in [10] was “inactive” each time.
Regarding `N#C[C@@H](N=Nc1ccccc1C(=O)O)C(N)=O`, the Potency in assay [1] is above 11.4 µM; in assay [6], above 46 µM; in assay [7], above 9.22 µM. The activity change, negative = inhibition in assay [2] was 9.26%; in assay [4], -8.71%. Also, the Potency entry in assay [3], in assay [8] and in [15] was “inactive” in each case. In addition, the activity, negative = inhibition in [5] is -29.4%.

These data come from PubChem BioAssay (NCATS).
